Reference: PubChem BioAssay (EPA / NIEHS)
“And” between values parts separate entries of the source, which are not always exact repeats. Equal entries are not always repeated. Some compounds were tested as several samples or in several runs, with calls that do not always agree. The source made the active and inactive calls. Rule for the calls: active = hit-call score of the fitted dose curve at least 0.9, where 1 is the maximum; inactive = score below 0.9.

What was measured:
[1] = read-out: Intercellular Adhesion Molecule 1 (ICAM1), ICAM1 (gene 3383); experiment: BSK_BE3C_ICAM1: BioMAP Diversity Plus: BE3C Assay for Intercellular Adhesion Molecule 1 (ICAM1) Biomarker Activity (AID 2284278); conditions: primary human bronchial epithelial cells;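 note: cell-surface ICAM-1 protein level quantified by ELISA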
How it was run: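 Primary human bronchial epithelial cells in BE3C system, 24 h after chemical dosing; cell-surface ICAM-1 measured by ELISA relative to DMSO. Parallel SRB staining (0.1% SRB after 10% TCA fixation, read at 560 nm) assessed cytotoxicity.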

[2] = read-out: Interferon-inducible T-cell alpha chemoattractant (ITAC), CXCL11 (gene 6373); experiment: BSK_BE3C_ITAC: BioMAP Diversity Plus: BE3C Assay for Interferon-inducible T-cell alpha chemoattractant (ITAC) Biomarker Activity (AID 2284279); conditions: primary human bronchial epithelial cells
How it was run: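 BE3C cells (human primary bronchial epithelium), 24 h compound exposure, I-TAC by ELISA, DMSO = negative control/baseline, positive fitting direction.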

[3] = read-out: Interleukin-8 (IL8), CXCL8 (gene 3576); experiment: BSK_BE3C_IL8: BioMAP Diversity Plus: BE3C Assay for Interleukin-8 (IL8) Biomarker Activity (AID 2284280); conditions: primary human bronchial epithelial cells
How it was run: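 Primary human bronchial epithelial cells (BE3C system) exposed 24 h; IL-8 measured by ELISA and fitted in positive direction versus DMSO. Overt cytotoxicity assessed by SRB total-protein staining in parallel cultures.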

KRT18 (gene 3875) = experiment: BSK_BE3C_Keratin818: BioMAP Diversity Plus: BE3C Assay for Keratin 818 Biomarker Activity (AID 2284282); conditions: primary human bronchial epithelial cells
How it was run: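 Primary human bronchial epithelial cells treated 24 h; Keratin 8/18 quantified by ELISA, fit relative to DMSO. Cytotoxicity tracked in parallel cultures by sulforhodamine B total-protein staining.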

[4] = read-out: Matrix Metallopeptidase 9 (MMP9), MMP9 (gene 4318); experiment: BSK_BE3C_MMP9: BioMAP Diversity Plus: BE3C Assay for Matrix Metallopeptidase 9 (MMP9) Biomarker Activity (AID 2284283); conditions: primary human bronchial epithelial cells
How it was run: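 Human primary bronchial epithelial cells in the BE3C system were dosed with compound for 24 h. MMP-9 was measured by ELISA, and the positive-direction response was fitted relative to DMSO as baseline. Parallel SRB staining gauged cytotoxicity.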

[5] = read-out: Plasminogen activator inhibitor-1 (PAI1), SERPINE1 (gene 5054); experiment: BSK_CASM3C_PAI1: BioMAP Diversity Plus: CASM3C Assay for Plasminogen activator inhibitor-1 (PAI1) Biomarker Activity (AID 2284284); conditions: primary human coronary artery smooth muscle cells;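 note: PAI-1 protein level measured by ELISA 24 h after dosing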
[6] = read-out: Monocyte Chemoattractant Protein-1 (MCP1), CCL2 (gene 6347); experiment: BSK_hDFCGF_MCP1: BioMAP Diversity Plus: hDFCGF Assay for Monocyte Chemoattractant Protein-1 (MCP1) Biomarker Activity (AID 2284285); conditions: primary human foreskin fibroblasts
How it was run: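 Human foreskin fibroblasts (hDFCGF system) were exposed to compound and secreted MCP-1 was measured by ELISA after 24 hours. Activity was fitted relative to DMSO. Cytotoxicity was checked by SRB total-protein staining in parallel cultures.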

[7] = read-out: Vascular cell adhesion molecule 1 (VCAM1), VCAM1 (gene 7412); experiment: BSK_IMphg_VCAM1: BioMAP Diversity Plus: IMphg Assay for Vascular cell adhesion molecule 1 (VCAM1) Biomarker Activity (AID 2284286); conditions: primary human endothelial cells with macrophages
How it was run: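 Human venular endothelial cells co-cultured with macrophages; VCAM-1 quantified by ELISA 24 h after dosing, fitted in the positive direction against DMSO. Cytotoxicity was checked in parallel cultures by SRB total-protein staining (0.1% SRB after 10% TCA fixation, 560 nm).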

[8] = read-out: Intercellular Adhesion Molecule 1 (ICAM1), ICAM1 (gene 3383); experiment: BSK_hDFCGF_ICAM1: BioMAP Diversity Plus: hDFCGF Assay for Intercellular Adhesion Molecule 1 (ICAM1) Biomarker Activity (AID 2284287); conditions: primary human foreskin fibroblasts
How it was run: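 Primary human foreskin fibroblasts (hDFCGF system) dosed with chemical; ICAM-1 quantified by ELISA at 24 h relative to DMSO. Parallel SRB total-protein staining to assess overt cytotoxicity.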

CD40, CD40 (gene 958) = experiment: BSK_IMphg_CD40: BioMAP Diversity Plus: IMphg Assay for CD40 Biomarker Activity (AID 2284288); conditions: primary human endothelial cells with macrophages
How it was run: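 Venular endothelial cells co-cultured with macrophages (human primary), CD40 measured by ELISA 24 h after dosing. Positive-direction fit vs DMSO baseline; cytotoxicity tracked by SRB total-protein staining in parallel cultures.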

[9] = read-out: TIMP metallopeptidase inhibitor 2 (TIMP2), TIMP2 (gene 7077); experiment: BSK_hDFCGF_TIMP2: BioMAP Diversity Plus: hDFCGF Assay for TIMP metallopeptidase inhibitor 2 (TIMP2) Biomarker Activity (AID 2284289); conditions: primary human foreskin fibroblasts
How it was run: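 Primary human foreskin fibroblasts in the hDFCGF system, dosed for 24 h; TIMP-2 level measured by ELISA, fitted in the positive direction against DMSO; cytotoxicity checked in parallel by sulforhodamine B total protein staining.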

[10] = read-out: Interleukin-1 alpha (IL1a), IL1A (gene 3552); experiment: BSK_IMphg_IL1a: BioMAP Diversity Plus: IMphg Assay for Interleukin-1 alpha (IL1a) Biomarker Activity (AID 2284290); conditions: primary human endothelial cells with macrophages
How it was run: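 Human venular endothelial cells co-cultured with macrophages, IMphg system. IL-1α is measured by ELISA 24 h after dosing and fitted in the positive direction against DMSO. Cytotoxicity is assessed by SRB staining of parallel cultures.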

[11] = read-out: E-selectin (Homo sapiens) (UniProt P16581); experiment: BSK_IMphg_ESelectin: BioMAP Diversity Plus: IMphg Assay for Eselectin Biomarker Activity (AID 2284291); conditions: primary human endothelial cells with macrophages
How it was run: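 Human venular endothelial cell–macrophage co-culture, E-selectin measured by ELISA 24 h after chemical dosing. Signal fitted in the positive direction against DMSO as negative control and baseline.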

[12] = BSK_IMphg_SRB: Viability Assessment in the BioMAP Diversity Plus: IMphg Assay (AID 2284292); conditions: primary human endothelial cells with macrophages;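 note: measured one day after compound addition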
How it was run: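 Human venular endothelial cells with macrophages, 24 h after chemical dosing; total protein by 0.1% SRB staining after 10% TCA fixation, read at 560 nm. Positive-direction fitting versus DMSO baseline.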

[13] = read-out: Macrophage colony-stimulating factor (MCSF), CSF1 (gene 1435); experiment: BSK_IMphg_MCSF: BioMAP Diversity Plus: IMphg Assay for Macrophage colony-stimulating factor (MCSF) Biomarker Activity (AID 2284293); conditions: primary human endothelial cells with macrophages
How it was run: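 Co-culture of human venular endothelial cells and macrophages, 24 hours of chemical exposure. M-CSF quantified by ELISA, with parallel SRB total-protein staining for cytotoxicity; activity fitted relative to DMSO.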

[14] = read-out: Interleukin-10 (IL10), IL10 (gene 3586); experiment: BSK_IMphg_IL10: BioMAP Diversity Plus: IMphg Assay for Interleukin-10 (IL10) Biomarker Activity (AID 2284294); conditions: primary human endothelial cells with macrophages
How it was run: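 Human venular endothelial cells cocultured with macrophages, dosed 24 h; IL-10 measured by ELISA, activity relative to DMSO. Cytotoxicity assessed in parallel cultures by sulforhodamine B total-protein staining.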

[15] = BSK_IMphg_SRB.Mphg: Macrophage Viability Assessment in the BioMAP Diversity Plus: IMphg Assay (AID 2284295); conditions: primary human endothelial cells with macrophages
How it was run: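 Venular endothelial cells co-cultured with macrophages, read 24 h after dosing. Total protein measured by 0.1% SRB staining after 10% TCA fixation, absorbance at 560 nm. Fitted in positive direction against DMSO baseline.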

[16] = read-out: Thrombomodulin, THBD (gene 7056); experiment: BSK_LPS_Thrombomodulin: BioMAP Diversity Plus: LPS Assay for Thrombomodulin Biomarker Activity (AID 2284296); conditions: primary human HUVEC with PBMC
How it was run: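 Human umbilical vein endothelial cells co-cultured with PBMC and stimulated with LPS; cell-surface thrombomodulin measured by ELISA 24 hours after compound. Gain or loss versus DMSO; cytotoxicity checked by SRB staining in parallel cultures.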

Chain of E-selectin (Homo sapiens) (P16581 whole entry, looked up): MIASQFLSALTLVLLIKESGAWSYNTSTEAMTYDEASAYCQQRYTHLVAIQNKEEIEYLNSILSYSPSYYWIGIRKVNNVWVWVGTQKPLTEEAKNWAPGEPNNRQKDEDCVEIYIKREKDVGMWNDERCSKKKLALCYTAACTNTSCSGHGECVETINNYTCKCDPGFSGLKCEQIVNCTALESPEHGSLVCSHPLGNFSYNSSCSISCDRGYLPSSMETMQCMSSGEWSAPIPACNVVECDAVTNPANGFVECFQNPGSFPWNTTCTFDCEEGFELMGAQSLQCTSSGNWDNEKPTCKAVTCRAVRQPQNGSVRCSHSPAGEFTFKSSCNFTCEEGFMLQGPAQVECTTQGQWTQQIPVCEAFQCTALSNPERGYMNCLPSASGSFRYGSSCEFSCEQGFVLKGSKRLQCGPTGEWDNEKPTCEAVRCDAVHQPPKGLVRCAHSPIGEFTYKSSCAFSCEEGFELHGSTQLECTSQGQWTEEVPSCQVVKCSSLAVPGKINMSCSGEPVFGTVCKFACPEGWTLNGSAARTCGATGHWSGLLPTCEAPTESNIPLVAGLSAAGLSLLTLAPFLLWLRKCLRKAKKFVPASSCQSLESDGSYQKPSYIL

| SMILES | outcome [1] | outcome [2] | outcome [3] | outcome (KRT18 (gene 3875)) | outcome [4] | outcome [5] | outcome [6] | outcome [7] | outcome [8] | outcome (CD40, CD40 (gene 958)) | outcome [9] | outcome [10] | outcome [11] | outcome [12] | outcome [13] | AC50 [14] | outcome [15] | outcome [16] | AC50 (CD40, CD40 (gene 958)) | outcome [14] |
| --- | --- | --- | --- | --- | --- | --- | --- | --- | --- | --- | --- | --- | --- | --- | --- | --- | --- | --- | --- | --- |
| O=C(O)C(F)(F)C(F)(F)C(F)(F)C(F)(F)C(F)(F)C(F)(F)C(F)(F)C(F)F | inactive | inactive | inactive | inactive | inactive | inactive | inactive | inactive | inactive | inactive | inactive | inactive | inactive | inactive | inactive | 47.1 µM (active) and 57.5 µM (active) | inactive | inactive | – | – |
| C=C(F)C(=O)OC(C(F)(F)F)C(F)(F)F | inactive | inactive | inactive | inactive | inactive | inactive | inactive | inactive | inactive | inactive | inactive | inactive | inactive | inactive | inactive | – | inactive | inactive | 5.95 µM (active) | inactive |
| CC(C)(CO)CO | inactive | inactive | inactive | inactive | inactive | inactive | inactive | – | inactive | – | inactive | – | – | – | – | – | – | inactive | – | – |
